These results are taken from PubChem BioAssay AID1085 (Emory University Molecular Libraries Screening Center, 2008).

About 930 (0.42%) of roughly 220,000 compounds were called active. This is one part of a sample in which actives are shown more often than they occur. Unmarked numbers belong to inactive results. Rule as the data show it: active = inhibition above about 50%; inactive = the rest.

Chain of Glycoprotein 42 (Epstein-Barr virus (strain AG876)) (Q1HVG2 whole entry, looked up): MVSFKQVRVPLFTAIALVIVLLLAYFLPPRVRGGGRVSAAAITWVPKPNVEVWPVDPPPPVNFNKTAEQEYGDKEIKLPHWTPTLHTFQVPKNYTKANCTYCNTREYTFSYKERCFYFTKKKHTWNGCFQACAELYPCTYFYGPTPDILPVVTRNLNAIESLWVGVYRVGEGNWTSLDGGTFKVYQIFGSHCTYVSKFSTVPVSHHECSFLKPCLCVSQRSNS

The test concerns the target Glycoprotein 42 (Epstein-Barr virus (strain AG876)) (UniProt Q1HVG2). Description: Epstein-Barr virus gp42 inhibitors, primary screen, biochemical, uHTS, fluorescence polarization (AID 1085). The following applies: Fluorescence polarization binding assay, mP read-out; hits give high values; tested at 21.74 µM.
As to `Cn1c(=O)c(=O)n(C)c2cc(S(=O)(=O)NCCN3CCN(c4ccccc4F)CC3)ccc21`, the inhibition – broadly, the change of the read-out against control, counted positive when it falls – is -5.54%.

Consider `COc1cccc(N(CC(=O)NCCSc2ccccn2)S(C)(=O)=O)c1`, for which the inhibition is -23.3%. As to `CCOC(=O)c1ccc[n+](CC(=O)Nc2ccccc2OC(F)F)c1`, the inhibition is -15.4%. The result for `O=C(Nc1nnc(Cc2ccc(Cl)cc2)s1)c1cccnc1` reads -5.07%; that for `O=C(N/N=C/c1ccc(Cl)cc1)c1nc2ccc([N+](=O)[O-])cc2c(=O)[nH]1`, 78.6% (active); that for `COc1ccccc1NC(=O)C[n+]1ccccc1`, -3.15%. Turning to `CC(=O)c1ccc(-c2ccc(Cn3c(C)nc4cc(N)c(C)nc43)cc2)cc1`, the inhibition was 2.98%.

Consider `COC(=O)Cc1nc2ccccc2[nH]1`, for which the inhibition is -12.7%. The result for `O=C(Nc1ccc(N2CCN(C(=O)c3ccccc3)CC2)c(Cl)c1)c1ncn[nH]1` reads -5.31%; that for `COc1cc(C(CCN2CCN(c3ccccc3)CC2)c2c(OC)cc(OC)c3ccc(=O)oc23)cc(OC)c1OC` (stereo not drawn), -16.3%; that for `O=C(Cc1ccc(Br)cc1)N1CCN(c2ccccn2)CC1`, 4.9%. The result for `CCOc1ccc(/C=C(/NC(=O)c2ccccc2)C(=O)NCCC(=O)O)cc1` reads 8.99%; that for `CCN(CC)c1ccc2oc(=O)c(C)nc2c1`, 51.1% (active). With `Cc1nc2ccccc2cc1C(=O)N/N=C/c1ccc([N+](=O)[O-])cc1`, the inhibition is -3.69%.

Regarding `O=C(Nc1ccc([N+](=O)[O-])cc1)C1CC12CCC2` (stereo not drawn), the inhibition was 18.7%.

For the compound `O=c1cc(CO)oc(C(Nc2cccc([N+](=O)[O-])c2)c2ccccn2)c1O` (stereo not drawn), the inhibition was -4.92%. For the compound `COc1cc(/C=N\Nc2nc(-c3cccs3)c(NC(C)=O)s2)ccc1O`, the inhibition was -5.81%. For the compound `CCOC(=O)c1sc(NC(=O)CSc2nc(C)cc(C(F)(F)F)n2)c(C#N)c1C`, the inhibition was -17.3%.

As to `O=S(=O)(c1cccc(C(F)(F)F)c1)N1CCN(c2cnccn2)CC1`, the inhibition is -12.8%.

For the compound `Cc1cccc(OCCNC(=S)NC(=O)c2cccnc2)c1`, the inhibition was -11%. The result for `Clc1cccc(CN2COc3c(cc(Cl)c4cccnc34)C2)c1` reads 1.66%. On to `COc1ccc(NC(=O)Cn2c(=O)n(Cc3ccco3)c(=O)c3ccccc32)cc1`, for which the inhibition was -3.89%.

As for `CCOCCCN(C(=O)Cn1nnc(-c2ccc(OC)c(OC)c2)n1)C(CC)C(=O)NC1CCCC1` (stereo not drawn), the inhibition is 2.09%.

`O=C1c2ccccc2-c2ncnc3c(N4CCOCC4)cc(N4CCOCC4)c1c23`: the inhibition was 51.8% (active).

In the case of `CC(=O)c1ccccc1NC(=O)CC1(CC(=O)O)CCCCC1`, the inhibition is -14.7%. The result for `CCOC(=O)CC1C(=O)NCCN1c1nc2c(C)cccn2c(=O)c1/C=C1\SC(=S)N(C(C)CC)C1=O` (stereo not drawn) reads -14.8%; that for `O=C(Nc1ccnc(-c2ccncc2)n1)c1cccs1`, -5.75%. Turning to `CCCCCCCCc1c(O)nc(-n2[nH]c(C)c(CCO)c2=O)[nH]c1=O`, the inhibition was -21.7%.

For `Cc1cc2nc3c(=O)n(Cc4ccccc4)c(=O)[nH]c3nc2cc1N`, the inhibition is 135% (active).

As for `COc1ccc(-c2nc(CS(=O)CC(=O)NCc3ccccn3)c(C)o2)cc1` (stereo not drawn), the inhibition was 117% (active). Regarding `CC(=O)Nc1ccc(NS(=O)(=O)c2cc(C)sc2C)cc1`, the inhibition was 15.2%.

With `O=C(NCCN1C(=O)S/C(=C\c2cccnc2)C1=O)c1ccc(S(=O)(=O)N2CCCC2)cc1`, the inhibition is -22.6%.

Regarding `COc1cc(N2C(=O)CC3(CCCC3)CC2=O)cc(OC)c1OC`, the inhibition is -4.54%.

As to `Cc1nn(C)cc1N1C(=O)c2cccc3c(N)ccc(c23)C1=O`, the inhibition is 149% (active). As to `COc1ccc([N+](=O)[O-])cc1NC(=O)c1ccc(N(Cc2ccccc2C)S(C)(=O)=O)cc1`, the inhibition is -6.7%.

On to `Cn1cnc([N+](=O)[O-])c1Sc1ccccc1`, for which the inhibition was -26%. The result for `N#Cc1cccc(Nc2c3c(nc4ccccc24)CCCC3)c1` reads 5.27%; that for `COc1ccc(C2CC(c3ccc(C)cc3)Nc3nc(N)nn32)cc1` (stereo not drawn), -6.12%; that for `C=CCNc1cnn(-c2ccc(C)cc2)c(=O)c1Cl`, 15.2%. The result for `FC(F)(F)Oc1ccc(-c2cn3cccnc3n2)cc1` reads -6.62%. The result for `O=C(/C=C/c1cn(-c2ccccc2)nc1-c1ccc2c(c1)OCCO2)NCCCN1CCOCC1` reads -12.9%. As to `Cc1cccc(NC(=O)c2sc3nc4c(c(-c5ccco5)c3c2N)CCC4)c1`, the inhibition is -22.7%. Take `CCOCCCNC(=S)N1CCC(NC(=O)C2CCCCC2)CC1`: the inhibition is -2.69%. For the compound `COc1ccc(/C(O)=C2/C(=O)C(=O)N(CC3CCCO3)C2c2ccc(OC)c(OC)c2)cc1` (stereo not drawn), the inhibition was -16.4%. The result for `O=c1[nH]c2c(c(=O)n1Cc1ccccc1)CCC2` reads -9.97%; that for `Nc1ccc2nc3c(=O)[nH]c(=S)[nH]c3nc2c1`, 158% (active). The result for `O=C(Nc1ccc2sc3ccccc3c(=O)c2c1)c1ccccc1Cl` reads -5.22%; that for `COc1cccc(C(=O)Nc2ccc(N3CCCC3)cc2)c1`, -3.03%. The result for `Cc1ccc(-c2cnc(NC(=O)CCC(=O)N(C)Cc3ccccc3)n2C)cc1` reads 4.29%. Turning to `C[C@@H](NC(=O)OC(C)(C)C)c1nnc(S(=O)(=O)Cc2ccccc2)o1`, the inhibition was 0.97%. The result for `C/C(CC(=O)N1CCN(C=O)CC1)=N\NC(=O)c1ccc(Br)cc1` reads 8.36%. The result for `CC(C)CNC(=O)COC(=O)c1ccccc1OCC(=O)Nc1ccc(Br)cc1` reads -2.14%; that for `Cc1cc(F)ccc1S(=O)(=O)Nc1ncnc2scc(-c3ccc(F)cc3)c12`, 9.65%; that for `O=C(Cc1cccs1)Nc1nnc(C2CC2)s1`, -0.17%. The result for `COC(=O)C[n+]1cccc2ccccc21` reads 128% (active). Turning to `CCN(c1ccc(NC(=O)COC(=O)CCc2nc3ccccc3n2-c2ccccc2)cc1)C(C)C`, the inhibition was -13%. Consider `COc1ccc(Cc2nnc(NC(=O)Cc3cccs3)s2)cc1`, for which the inhibition was 73.9% (active). In the case of `COc1cc(C(F)(F)F)nc2c(Br)c(C(C)(C)C)nn12`, the inhibition is -5.73%.
